Test in all cases: NCI-60 one-dose screen, 48 h (100 = growth as untreated, 0 = no growth, -100 = all killed)
Test [1] has as its system HCT-15 colon. Particulars: 10 µM.
The subject of test [2] is HT29 colon. Particulars: 10 µM.
The subject of test [3] is SNB-75 CNS. The following applies: 10 µM.
The subject of test [4] is SNB-19 CNS. The following applies: 10 µM.
Test [5] has as its system U251 CNS. The following applies: 10 µM.
Test [6] has as its system PC-3 prostate. The following applies: 10 µM.
Test [7] deals with SK-MEL-5 melanoma. The following applies: 10 µM.
The test system of test [8] is UACC-62 melanoma. The following applies: 10 µM unless noted.
Test [9] has as its system LOX IMVI melanoma. Particulars: 10 µM.
Test [10] has as its system SK-MEL-28 melanoma. Particulars: 10 µM.

In PubChem BioAssay (NCI) one finds growth data, which are given here for 15 molecules.

This is part of a sample that, as a whole, favours compounds with a hit. Of some 83,000 tested, about 20% had one in any assay.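 For each line, cells grew in 96-well plates with the test compound present at a single concentration for 48 hours.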 Values without a mark were called inactive. Activity calls are given as the source filed them. The calls were made as follows: active = growth percent below 10; inactive = the rest.

`O=[N+]([O-])c1ccc(S(=O)(=O)NN=C2CCCCC2)cc1`: the growth in test [1] is 115%; in test [2], 107%; in [3] it was 87.8%; in test [4], 99.8%; in [5] it was 111%; in [6] it was 96.8%. For the same molecule, the growth was 105% in [7], 117% in [8], 95% in [9] and 110% in test [10].

`CCC(=O)Oc1ccc(OC)cc1`: the growth in test [1] is 105%; in [2] it was 105%; in test [3], 90.7%; in test [4], 104%; in test [5] it was 98.3%; in test [6], 110%. Moreover, the growth in [7] is 107%; in [8] it was 99.8%; in test [9], 105%; in test [10], 112%.

`O=C(/C=C\c1ccc(O)cc1)c1ccccc1`: the growth in test [1] was 88.5%; in test [2], 86.8%; in test [3] it was 81.4%; in test [4] it was 104%; in [5] it was 80.7%; in [6], 90.6%. For the same molecule, the growth in test [7] was 97.3%; in [8], 94.8%; in test [9], 94.4%; in test [10], 103%.

For the molecule `CC(C)COC(=O)COC(=O)OCCOCCOC(=O)OCC(=O)OCC(C)C`, the growth was 104% in [1]; 101% in [2]; 102% in test [3]; 101% in [4]; 94.9% in test [5]; 94.8% in test [6]. The growth in [7] was 101%; in [8], 97.6%; in [9], 106%; in [10], 107%.

Consider `Oc1ccccc1-c1nnco1`, for which the growth was 100% in test [1]; 97.5% in test [2]; 45.5% in test [3]; 93.2% in test [4]; 82.9% in test [5]; 91.8% in [6]. For the same molecule, the growth is 102% in test [7], 89.9% in test [8], 87.7% in test [9] and 101% in [10].

On to `CC1(O)CCCCC1O` (stereo not given), for which the growth was 102% in [1]; 106% in [2]; 96.5% in test [3]; 97.3% in [4]; 104% in test [5]; 98.4% in test [6]. Moreover, the growth in test [7] is 107%; in test [8], 96.5%; in [9], 106%; in [10], 113%.

For `C=C[Si](OC(C)=O)(OC(C)=O)OC(C)=O`, the growth in [1] was 103%; in test [2], 101%; in test [3], 95.5%; in test [4] it was 109%; in test [5], 100%; in [6], 91.6%. The growth was 104% in [7], 116% in [8], 98.4% in test [9] and 104% in [10].

As to `COC(=O)c1ccc(C(C)C)cc1`, the growth was 96.2% in [1]; 107% in [2]; 103% in test [3]; 103% in test [4]; 98.6% in test [5]; 90.6% in [6]. Besides, the growth in test [7] is 104%; in test [8], 99.4%; in [9], 95%; in test [10] it was 110%.

Take `COc1cc(C(=O)NC(=S)Nc2ccc3ccccc3c2)cc(OC)c1OC`: the growth in [1] was 87.4%; in test [2] it was 100%; in test [3], 92%; in test [4] it was 107%; in [5] it was 102%; in test [6] it was 82.4%. Also, the growth in [7] is 55.5%; in test [8], 36.5%; in test [9], 91%; in test [10], 98.1%.

As to `CCOC(=O)c1ccc(NC(=S)P(=O)(c2ccccc2)c2ccccc2)cc1`, the growth is 98.5% in test [1]; 111% in [2]; 101% in test [3]; 106% in test [4]; 99.2% in test [5]; 80.1% in [6]. For the same molecule, the growth in [7] is 104%; in test [8] it was 99.4%; in test [9], 84.8%; in test [10], 106%.

With `NC(=O)NC(=O)c1ccc(Cl)cc1`, the growth in [1] is 105%; in test [2], 94.3%; in test [3], 93.6%; in test [4], 111%; in test [5] it was 106%; in [6], 96.5%. The growth in test [7] was 107%; in test [8], 96.1%; in [9], 103%; in test [10], 119%.

As to `CC(=Nc1ccccc1)C1=C(O)C(Cc2cccc(F)c2)NC1=O` (stereo not given), the growth in test [1] was 8.21% (active); in test [2], -12.1% (active); in test [3], 78.3%; in test [4], 36.2%; in [5], 10.8%; in test [6], 19.2%. Besides, the growth in test [7] is 1.57% (active); in [8], 32.9%; in [9], 5.05% (active); in [10] it was 63.5%.

For the molecule `C=CC[N+](C)(C)C`, the growth in test [1] was 98.7%; in [2], 104%; in test [3], 94.3%; in test [4], 98.7%; in test [5] it was 101%; in [6] it was 97.6%. For the same molecule, the growth in test [7] is 105%; in test [8], 102%; in test [9], 92.2%; in test [10] it was 107%.

Turning to `COC(=O)c1cccnc1`, the growth in [1] was 103%; in [2], 101%; in test [3], 88.2%; in [4], 95.3%; in test [5] it was 99.4%; in test [6] it was 95.2%. The growth in test [7] is 96.4%; in [8], 90.8%; in test [9], 95.6%; in test [10], 103%.

Take `CCCCCCCCOC(=O)c1ccccn1`: the growth in [1] was 97.3%; in test [2] it was 96.2%; in [3] it was 84.4%; in test [4], 105%; in test [5], 110%; in test [6], 97.4%. The growth in [7] is 104%; in test [8] it was 99.4%; in test [9], 91.7%; in [10], 107%.
